Measurements as given in PubChem BioAssay AID1850 (Southern Research Specialized Biocontainment Screening …, 2009).
“And” between values parts separate entries of the source, which are not always exact repeats. Identical values can stand only once. Hit rate of the full screen: of about 310,000 compounds, about 1,000 (0.32%) were called active. How the calls were made is not given here. Only a sample is shown. Entries with a potency or affinity are not part of this list.

Assay: PhoP regulon inhibitors, Salmonella typhi PhoP promoter GFP reporter, confirmatory (AID 1850);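 further: 0% = induced wells with vehicle and 100% = uninduced wells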
Conditions: fluorescence, 4 h, at 50 µM, stronger effect = higher value

Compound	inhibition
C[n+]1c2n(c3ccccc31)N=C(c1ccc(Cl)cc1)CS2	12.3% (inactive)
C[n+]1c2n(c3ccccc31)N=C(c1ccccc1)CS2	0.32% (inactive) and 11.8% (inactive)
O=C(CSC1=NS(=O)(=O)c2ccccc2N1)NCc1ccc(F)cc1	-4.98% (inactive)
O=C(Cc1cccs1)N/N=C/c1ccccc1	10.9% (inactive)
O=C(CNC(=O)c1cccc(F)c1)N/N=C/c1cccc([N+](=O)[O-])c1	-5.75% (inactive)
O=C(Cc1ccccc1)NCC(=O)N/N=C/c1ccc([N+](=O)[O-])s1	11.8% (inactive)
O=C(CNC(=O)c1ccccc1Cl)N/N=C/c1ccc([N+](=O)[O-])s1	-11.8% (inactive)
O=C(Cc1ccccc1)N/N=C/c1ccc([N+](=O)[O-])s1	-7.77% (inactive)
O=C(CNC(=O)c1ccccc1)N/N=C/c1cccs1	-1.08% (inactive)
Cn1cccc1Cc1nnc(SCC(=O)Nc2ccc3c(c2)OCO3)n1-c1ccc(F)cc1	-1.53% (inactive)
NC(=O)CN1C(=O)NC2(CCOc3ccccc32)C1=O (stereo unspecified)	1.52% (inactive)
CC(=O)Nc1ccc(NC(=O)c2cccc(-c3cc4ccccc4oc3=O)c2)cc1	12.9% (inactive)
CCn1cc(C(=O)NCCCOC(C)C)c2cc(OC)c(OC)cc2c1=O	2.36% (inactive)
CN(C)c1ccc(P(=O)(COc2ccc([N+](=O)[O-])cc2)c2ccc(N(C)C)cc2)cc1	2.27% (inactive)
O=C(CSc1ccc(-c2cccnc2)nn1)N1CCCCCC1	1.55% (inactive)
O=C(CCCn1cc([N+](=O)[O-])cn1)NCc1ccccc1	8.46% (inactive)
Cc1c(C(=S)NC(=O)C2CC2)c(=O)n(-c2ccccc2)n1C	-1.42% (inactive)
CCc1ccc2c(CN(CC)Cc3nc4ccccc4c(=O)[nH]3)cc(=O)oc2c1	1.52% (inactive)
Nc1nc2ccccc2n1CCOc1ccc(Cl)cc1	14.7% (inactive)
CCn1c(N)nc2ccccc21	4.17% (inactive)
Nc1nc2ccccc2n1CCOc1ccc(F)cc1	-3.28% (inactive)
Cc1ccc(Cn2c(N)nc3ccccc32)cc1	9.42% (inactive)
Cc1ccc(NS(=O)(=O)c2ccc(C(=O)N3CC(C)CC(C)C3)cc2)cc1 (stereo unspecified)	-0.14% (inactive)

Compound	inhibition
Cc1cc(=O)oc2cc(OCc3ccc(S(=O)(=O)N4CCOCC4)cc3)ccc12	-0.96% (inactive)
CC(C)c1ccc(/C=C2\SC(=O)N(CC(=O)NC3CCS(=O)(=O)C3)C2=O)cc1 (stereo unspecified)	-0.28% (inactive)
CC(C(=O)N(C)C1CCS(=O)(=O)C1)N1C(=O)/C(=C/c2ccc(F)cc2)SC1=S (stereo unspecified)	-40% (inactive)
COc1ccc(/C=C2\SC(=S)N(C(C)C(=O)NC3C=CS(=O)(=O)C3)C2=O)cc1 (stereo unspecified)	0.74% (inactive)
COc1cccc(/C=C2\SC(=S)N(C(C)C(=O)NC3C=CS(=O)(=O)C3)C2=O)c1 (stereo unspecified)	-39% (inactive)
CC(C(=O)NC1C=CS(=O)(=O)C1)N1C(=O)/C(=C\c2ccccc2)SC1=S (stereo unspecified)	-9.78% (inactive)
O=C(CN1C(=O)/C(=C/c2cccc(Cl)c2)SC1=S)NC1C=CS(=O)(=O)C1 (stereo unspecified)	-2.52% (inactive)
COc1cc2c(cc1OC)C(C)N(C(=O)c1c(C)noc1C)CC2 (stereo unspecified)	-18.4% (inactive)
CC(=O)CCC(=O)OCC(=O)Nc1ccc(SC(F)F)cc1	-3.54% (inactive)
O=C1CCC(=O)N1c1ccc(NC2CCN(Cc3ccccc3)CC2)c([N+](=O)[O-])c1	-3.82% (inactive)
CC1(C)C2CC[C@]3(C)C(CC=C4[C@@H]5C[C@@](C)(CO)[C@@H](O)C[C@]5(C(=O)O)CC[C@]43C)[C@@]2(C)CC[C@@H]1O (stereo partly specified)	-13.5% (inactive)
CC(C)(C)NCc1cccn1-c1sc2c(c1C#N)CCCC2	-5.99% (inactive)
C=CC[n+]1c(/C=C2\C=Cc3cc(C)ccc3N2CC)ccc2ccccc21	-11.1% (inactive)
CCN1/C(=C/c2ccc3ccccc3[n+]2CCCS(=O)(=O)[O-])C=Cc2cc(C)ccc21	14.2% (inactive)
CCOC(=O)C(=CNc1ccc(C(O)(C(=O)OCC)C(F)(F)F)cc1C)C(=O)OCC (stereo unspecified)	-10.1% (inactive)
CCOC(=O)c1[nH]c2ccc(OC)cc2c1NC(=O)CN1CCSCC1	6.71% (inactive)
Cc1cccc(N2CCN(C(=O)c3csc4ccccc34)CC2C)c1 (stereo unspecified)	-6.46% (inactive)
Cc1nonc1C(=O)N/N=C/c1cccc(O)c1	-9.29% (inactive)
Nc1nonc1C(=O)N/N=C/c1ccc([N+](=O)[O-])o1	-4.72% (inactive)
O=C(CSc1ccc(Cl)cc1)N/N=C/c1ccc([N+](=O)[O-])o1	-1.14% (inactive)
Cc1ccc(NC(=O)CCC(=O)N/N=C/c2ccc([N+](=O)[O-])o2)cc1C	-0.54% (inactive)
Cc1nonc1C(=O)N/N=C/c1ccc(O)c(O)c1	-18.7% (inactive)
CCCCCC(=O)N/N=C/c1ccc([N+](=O)[O-])o1	17.1% (inactive)

Compound	inhibition
Cc1cc(C(=O)N/N=C/c2ccc([N+](=O)[O-])o2)c(C)o1	-1.11% (inactive)
CCCOc1ccc(CCC(=O)N/N=C/c2ccc([N+](=O)[O-])o2)cc1	3.44% (inactive)
COc1ccccc1C(=O)N1CCc2ccccc21	-2.54% (inactive)
COCCN(C(=S)Nc1cc(C)cc(C)c1)C(C)c1cccnc1 (stereo unspecified)	-6.47% (inactive)
O=C1c2ccccc2C(=O)N1OCc1ccccc1	-23.3% (inactive)
COc1ccc(N(C)C(=O)CCC(=O)Nc2ccc3nc(N4CCOCC4)cc(C)c3c2)c(OC)c1	-10.9% (inactive)
CC(C)c1ccccc1OCC(=O)Nc1ccc2[nH]ncc2c1	-2.28% (inactive)
O=C1CC(c2ccccc2Cl)CC(O)=C1C=Nc1ccccc1 (stereo unspecified)	-11% (inactive)
O=C(CCN1CCN(c2ccccc2)CC1)N/N=C/c1ccccc1O	-12.1% (inactive)
O=C(CNc1cccc([N+](=O)[O-])c1)N/N=C/c1ccc([N+](=O)[O-])o1	17.3% (inactive)
Cc1cc(C)cc(OCC(=O)N/N=C/c2ccc([N+](=O)[O-])o2)c1	-6.8% (inactive)
Cc1nc2ccccn2c1C(=O)N/N=C/c1ccccc1[N+](=O)[O-]	5.76% (inactive)
O=C(COc1ccccc1)N/N=C/c1ccc([N+](=O)[O-])o1	3.11% (inactive)
O=C(Cc1ccccc1)N/N=C/c1ccc(-c2ccc([N+](=O)[O-])cc2)o1	-11.9% (inactive)
Cc1nc2ccccn2c1C(=O)N/N=C/c1ccc([N+](=O)[O-])cc1	2.94% (inactive)
CC(=O)Nc1ccc(/C=N/NC(=O)CCN2CCN(c3ccccc3)CC2)cc1	3.88% (inactive)
COc1cc(Nc2nc3ccccc3nc2NS(=O)(=O)c2ccc([N+](=O)[O-])cc2)cc(OC)c1OC	6.03% (inactive)
CN(Cc1ccccc1)CC(O)COc1ccc(CNCCc2cccnc2)cc1 (stereo unspecified)	9.53% (inactive)
Cc1ncc(CCl)c2c1OC(C)(C)OC2	5.02% (inactive)
COc1ccc(NC(=O)NCc2cccnc2)c(OC)c1	-7.58% (inactive)
O=C(Cc1ccccc1)Nc1nccs1	-0.57% (inactive)
Cc1cc(OC(C)C(=O)N2C[C@H]3C[C@@H](C2)c2cccc(=O)n2C3)c2c(C)c(C)c(=O)oc2c1 (stereo partly specified)	-6.28% (inactive)
CC(C)Cc1nnc(NC(=O)CCC(=O)N2CCN(c3ccccn3)CC2)s1	-13% (inactive)

Compound	inhibition
O=[N+]([O-])c1cccnc1NCCc1c[nH]c2ccccc12	-3.53% (inactive)
Cc1cc(NC(=O)CSCC(=O)N2CCN(c3cccc(C(F)(F)F)c3)CC2)no1	6.28% (inactive)
O=C(N/N=C/C=C/c1ccccc1[N+](=O)[O-])c1cccs1	-2.89% (inactive)
CCCC(=O)Nc1ccc(C(=O)N/N=C/c2ccc([N+](=O)[O-])o2)cc1	14.4% (inactive)
CCOC(=O)N/N=C(\C)c1ccc(C)o1	-8.47% (inactive)
NC(=O)N/N=C/c1ccc([N+](=O)[O-])o1	1.06% (inactive)
O=C(N/N=C/C=C/c1ccc([N+](=O)[O-])cc1)c1cccs1	6.74% (inactive)
O=C(N/N=C/c1ccc([N+](=O)[O-])o1)c1ccc2c(c1)OCO2	3.54% (inactive)
O=C(CN1CCCCCCC1)N/N=C/c1ccc([N+](=O)[O-])o1	8.07% (inactive)
C/C(=N/NC(=O)C(O)(c1ccccc1)c1ccccc1)c1ccc([N+](=O)[O-])o1	-14% (inactive)
COc1ccc(C2C(C(C)=O)=C(O)C(=O)N2Cc2ccccc2)c(OC)c1 (stereo unspecified)	-1.09% (inactive)
Cc1ccc([C@@H]2[C@@H]3C(=O)N(C)C(=O)[C@@H]3[C@]3(Cc4ccccc4)C(=O)N(Cc4ccccn4)CC(=O)N23)o1	5.99% (inactive)
COc1ccccc1N1CCN(C2CCCN(C(=O)c3cc(C4CC4)on3)C2)CC1 (stereo unspecified)	-1.91% (inactive)
O=C(C[n+]1cc(-c2ccccc2)n2c1CCCCC2)c1ccc(Br)cc1	-5.28% (inactive)
CCOC(=O)N1CCN(C(=O)c2cn(CC)c3ccc(S(=O)(=O)N4CC(C)CC(C)C4)cc3c2=O)CC1 (stereo unspecified)	-8.02% (inactive)
O=C(COC(=O)CCN=C1NS(=O)(=O)c2ccccc21)NC1CCCCCCC1	2.68% (inactive)
COc1cccc(NC(=S)NC(=O)Cc2ccc(Cl)cc2)c1	-3.77% (inactive)
COC(=O)N/N=C/c1ccc([N+](=O)[O-])o1	10.7% (inactive)
CCOC(=O)N/N=C/c1ccc(C)o1	-0.31% (inactive)
Cc1ccc2c(c1)C(=O)CC(O)(C(F)(F)F)O2 (stereo unspecified)	-10.7% (inactive)
O=C(Nc1ccccc1)c1ccc(OC(=O)c2cc3ccccc3o2)cc1	1.84% (inactive)
COc1ccc(OC(=O)c2cc3ccccc3o2)cc1	3.29% (inactive)
